Assay results published in ChEMBL document CHEMBL3988442, “University of Dundee, Small-Polar-MMV Screening Library” (2021).

How the values were obtained:
[1] = molecular target: T1, Aspartate--tRNA(Asp/Asn) ligase (Mycobacterium tuberculosis (strain ATCC 25618 / H37Rv)) (UniProt P9WFW3); assay: Assay for Asp RNA synthetase-1 from Mycobacterium tuberculosis; type: functional; design: scale not given: direction of the effect not stated beside the values; settings: 30 µM; note: in the data most compounds retested in dose-response had high values
T1 sequence (whole entry): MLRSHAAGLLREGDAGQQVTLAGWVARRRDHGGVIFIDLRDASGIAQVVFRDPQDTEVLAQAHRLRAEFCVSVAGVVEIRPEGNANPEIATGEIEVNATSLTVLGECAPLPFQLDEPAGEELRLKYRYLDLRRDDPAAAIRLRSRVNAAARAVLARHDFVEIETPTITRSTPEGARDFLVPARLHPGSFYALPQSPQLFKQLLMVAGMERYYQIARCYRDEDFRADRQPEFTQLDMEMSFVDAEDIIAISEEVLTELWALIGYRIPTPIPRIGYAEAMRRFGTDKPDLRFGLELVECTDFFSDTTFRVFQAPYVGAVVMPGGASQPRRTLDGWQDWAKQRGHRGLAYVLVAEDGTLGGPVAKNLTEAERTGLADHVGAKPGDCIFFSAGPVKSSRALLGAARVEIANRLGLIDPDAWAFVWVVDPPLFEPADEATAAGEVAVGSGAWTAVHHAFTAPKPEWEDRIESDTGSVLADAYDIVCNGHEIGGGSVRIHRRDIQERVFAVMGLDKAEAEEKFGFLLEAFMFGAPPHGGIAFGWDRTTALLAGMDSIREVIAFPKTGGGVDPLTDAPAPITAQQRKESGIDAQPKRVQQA

[2] = molecular target: Shiga toxin 2 (Escherichia coli O157:H7) (UniProt P09385+P09386); assay: E. coli 0.157:H7 Shiga Toxin SOP - stx2 screening assay; type: functional; design: scale not given: direction of the effect not stated beside the values; settings: 30 µM

| SMILES | Percent Effect [1] [%] | Percent Effect [2] [%] |
| --- | --- | --- |
| CNS(=O)(=O)c1ccc(C(=O)N2CCCC2c2cnn(C)c2)o1 (stereo not given) | -2.58 | -29.3 |
| CCN1CC(C(=O)NCc2ccccc2-n2cccn2)CC1=O (stereo not given) | 7.12 | 20.1 |
| Cc1nnc(C(C)NCC2(c3c(F)cccc3F)CCCC2)o1 (stereo not given) | -1.77 | 9.79 |
| O=C(c1ccc[nH]1)N1CCn2cc(Cn3cncn3)nc2C1 | 1.43 | -6.64 |
| CCN1CC2(CC1=O)CN(C(C)=O)CCN(C(=O)c1ccco1)C2 (stereo not given) | -3.81 | -35.2 |
| CC(C(=O)N1CCCC1)N1CCC(c2nccn2CC2CCC2)CC1 (stereo not given) | -1.49 | -1.48 |
| COc1ccc2c(c1)CCN(CCC(=O)NC1CCCCC1)CC2 | -0.993 | -9.64 |
| Cc1nc(CN2C[C@@H]3CN(C(=O)c4ccnnc4)C[C@@H]3C2=O)cs1 | -3.71 | -1.02 |
| COc1ccc(Oc2cncc(C3CCCN3C(C)=O)n2)cc1 (stereo not given) | 0.194 | -6.98 |
| CCOCC1CN(Cc2cnn(C)c2)Cc2nn(C)cc21 (stereo not given) | -3.19 | -11.8 |
| Cc1nc(C)n(CC2CCCN(CC(=O)Nc3c(C)n[nH]c3C)C2)n1 (stereo not given) | -1.34 | 32.2 |
| CC(C)OCCCN1CCCC(c2nc3ccccc3n2C(C)C)C1 (stereo not given) | 6.04 | -18.5 |
| Cc1nn(C)c(C)c1C1CCCN1Cc1nc(C)c2ccccc2n1 (stereo not given) | 0.742 | 10.8 |
| CCn1cc2c(n1)C(COC)CN(C(=O)COc1ccccc1C)C2 (stereo not given) | 2.12 | 3.11 |
| CS(=O)(=O)N[C@@H]1CCO[C@]2(CCN(C(=O)c3cnccn3)C2)C1 | 4.35 | 3.82 |
| COCCN1CC[C@@H]2O[C@@H](COCC(=O)N3CCCC3)CC[C@@H]21 | -4.13 | -8.7 |
| Cn1cnnc1C1CCCN(C(=O)c2ccccc2Cl)C1 (stereo not given) | 1.15 | 22.4 |
| Cc1ccc(Cc2cnc(NC(=O)C3CNC(=O)N3)s2)cc1F (stereo not given) | -6.24 | -17.9 |
| CCc1nc(CN(C)CC2CCN(CCO)CC2)no1 | -1.64 | -1.86 |
| Cc1nc(CN2CCN(Cc3nccn3C)CC2)no1 | -3.87 | 6.4 |
